From the supplement of paper PMC4022240
± gives the standard deviation.

T1: HaloTag-ATRX ADD domain (163-292)
T1 chain: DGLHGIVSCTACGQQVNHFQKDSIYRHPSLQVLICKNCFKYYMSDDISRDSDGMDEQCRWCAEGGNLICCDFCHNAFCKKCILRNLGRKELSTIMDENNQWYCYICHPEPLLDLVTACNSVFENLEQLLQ


Target: T1, HaloTag-ATRX ADD domain (163-292)
Assay: peptide microarray binding signal (635 nm), min-max normalized on array (fraction of array maximum); higher = stronger binding
Details: peptide region: Unmod H1 variant; binder concentration: 50 nM
Method in brief: (§1)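 Histone 13-mer peptide–cellulose conjugates were printed in triplicate on nitrocellulose with a Cy3 tracer, then blocked overnight at 4°C. Arrays were probed for 1 h at 4°C with biotin-labelled HaloTag reader fusions (10 nM to 1 μM) plus streptavidin-Alexa Fluor 647, or with rabbit histone antibodies (1:10,000 to 1:2,000) plus anti-rabbit Alexa 647. An Axon GenePix 4000B scanned 635 nm for signal and 532 nm for misprints. Binding signal is the triplicate-spot mean intensity, min-max scaled per library.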

| Binder | peptide microarray binding signal |
| --- | --- |
| TKPKTAKPKKAAP [Unmod H1 variant T K P K T A K P K K A A P] | 0.0172 ± 0.00023 |
| KTAKPKKAAPKKK [Unmod H1 variant K T A K P K K A A P K K K] | 0.01737 ± 0.0001 |
| SETAPAAPAAPAP [Unmod H1 variant S E T A P A A P A A P A P] | 0.0194 ± 0.0011 |
| APAPAEKTPVKKK [Unmod H1 variant A P A P A E K T P V K K K] | 0.021 ± 0.0011 |
| VKKKARKSAGAAK [Unmod H1 variant V K K K A R K S A G A A K] | 0.0176 ± 0.00024 |
| GAAKRKASGPPVS [Unmod H1 variant G A A K R K A S G P P V S] | 0.0168 ± 0.00018 |
| PPVSELITKAVAA [Unmod H1 variant P P V S E L I T K A V A A] | 0.0304 ± 0.017 |
| AVAASKERSGVSL [Unmod H1 variant A V A A S K E R S G V S L] | 0.0286 ± 0.0016 |
| GVSLAALKKALAA [Unmod H1 variant G V S L A A L K K A L A A] | 0.0641 ± 0.057 |
| ALAAAGYDVEKNN [Unmod H1 variant A L A A A G Y D V E K N N] | 0.021 ± 0.00023 |

Same assay, conditions: peptide region: Unmod H1 variant; binder concentration: 500 nM

| Binder | peptide microarray binding signal |
| --- | --- |
| TKPKTAKPKKAAP [Unmod H1 variant T K P K T A K P K K A A P] | 0.0103 ± 0.00048 |
| KTAKPKKAAPKKK [Unmod H1 variant K T A K P K K A A P K K K] | 0.00729 ± 0.00021 |
| SETAPAAPAAPAP [Unmod H1 variant S E T A P A A P A A P A P] | 0.00995 ± 0.00098 |
| APAPAEKTPVKKK [Unmod H1 variant A P A P A E K T P V K K K] | 0.0189 ± 0.00097 |
| VKKKARKSAGAAK [Unmod H1 variant V K K K A R K S A G A A K] | 0.0081 ± 0.00035 |
| GAAKRKASGPPVS [Unmod H1 variant G A A K R K A S G P P V S] | 0.00757 ± 0.00056 |
| PPVSELITKAVAA [Unmod H1 variant P P V S E L I T K A V A A] | 0.00833 ± 0.00045 |
| AVAASKERSGVSL [Unmod H1 variant A V A A S K E R S G V S L] | 0.0273 ± 0.0012 |
| GVSLAALKKALAA [Unmod H1 variant G V S L A A L K K A L A A] | 0.0257 ± 0.0036 |
| ALAAAGYDVEKNN [Unmod H1 variant A L A A A G Y D V E K N N] | 0.0215 ± 0.001 |

Each binder was assayed against HaloTag-ING2 PHD (mouse Ing2 200-280) in the same assay as above. Details: peptide region: Unmod H1 variant; binder concentration: 10 nM.
Method in brief: as §1

| Binder | peptide microarray binding signal |
| --- | --- |
| TKPKTAKPKKAAP [Unmod H1 variant T K P K T A K P K K A A P] | 0.00173 ± 2.1e-05 |
| KTAKPKKAAPKKK [Unmod H1 variant K T A K P K K A A P K K K] | 0.00203 ± 5.4e-05 |
| SETAPAAPAAPAP [Unmod H1 variant S E T A P A A P A A P A P] | 0.00394 ± 0.0003 |
| APAPAEKTPVKKK [Unmod H1 variant A P A P A E K T P V K K K] | 0.00466 ± 0.00027 |
| VKKKARKSAGAAK [Unmod H1 variant V K K K A R K S A G A A K] | 0.00203 ± 4.1e-05 |
| GAAKRKASGPPVS [Unmod H1 variant G A A K R K A S G P P V S] | 0.00245 ± 5e-05 |
| PPVSELITKAVAA [Unmod H1 variant P P V S E L I T K A V A A] | 0.00382 ± 0.00018 |
| AVAASKERSGVSL [Unmod H1 variant A V A A S K E R S G V S L] | 0.011 ± 0.00034 |
| GVSLAALKKALAA [Unmod H1 variant G V S L A A L K K A L A A] | 0.00621 ± 0.00023 |
| ALAAAGYDVEKNN [Unmod H1 variant A L A A A G Y D V E K N N] | 0.00991 ± 0.00043 |

Same assay, conditions: peptide region: Unmod H1 variant; binder concentration: 100 nM

| Binder | peptide microarray binding signal |
| --- | --- |
| TKPKTAKPKKAAP [Unmod H1 variant T K P K T A K P K K A A P] | 0.00567 ± 0.00041 |
| KTAKPKKAAPKKK [Unmod H1 variant K T A K P K K A A P K K K] | 0.00532 ± 0.00022 |
| SETAPAAPAAPAP [Unmod H1 variant S E T A P A A P A A P A P] | 0.00418 ± 0.00041 |
| APAPAEKTPVKKK [Unmod H1 variant A P A P A E K T P V K K K] | 0.012 ± 0.00083 |
| VKKKARKSAGAAK [Unmod H1 variant V K K K A R K S A G A A K] | 0.00553 ± 0.00055 |
| GAAKRKASGPPVS [Unmod H1 variant G A A K R K A S G P P V S] | 0.00822 ± 0.00024 |
| PPVSELITKAVAA [Unmod H1 variant P P V S E L I T K A V A A] | 0.00397 ± 0.00022 |
| AVAASKERSGVSL [Unmod H1 variant A V A A S K E R S G V S L] | 0.0228 ± 0.00053 |
| GVSLAALKKALAA [Unmod H1 variant G V S L A A L K K A L A A] | 0.0162 ± 0.0004 |
| ALAAAGYDVEKNN [Unmod H1 variant A L A A A G Y D V E K N N] | 0.0252 ± 0.0029 |

The binders below were run against anti-H3K4me3 antibody ab8580 in the same assay as above. Details: peptide region: Unmod H1 variant; binder concentration: 1:2,000 dilution.
Method in brief: as §1

| Binder | peptide microarray binding signal |
| --- | --- |
| TKPKTAKPKKAAP [Unmod H1 variant T K P K T A K P K K A A P] | 0.00108 ± 6.8e-05 |
| KTAKPKKAAPKKK [Unmod H1 variant K T A K P K K A A P K K K] | 0.000755 ± 3e-05 |
| SETAPAAPAAPAP [Unmod H1 variant S E T A P A A P A A P A P] | 0.00274 ± 0.001 |
| APAPAEKTPVKKK [Unmod H1 variant A P A P A E K T P V K K K] | 0.00136 ± 0.00038 |
| VKKKARKSAGAAK [Unmod H1 variant V K K K A R K S A G A A K] | 0.00145 ± 0.00015 |
| GAAKRKASGPPVS [Unmod H1 variant G A A K R K A S G P P V S] | 0.000793 ± 1.2e-05 |
| PPVSELITKAVAA [Unmod H1 variant P P V S E L I T K A V A A] | 0.00296 ± 0.001 |
| AVAASKERSGVSL [Unmod H1 variant A V A A S K E R S G V S L] | 0.00236 ± 0.00025 |
| GVSLAALKKALAA [Unmod H1 variant G V S L A A L K K A L A A] | 0.00157 ± 0.00018 |
| ALAAAGYDVEKNN [Unmod H1 variant A L A A A G Y D V E K N N] | 0.0067 ± 0.0027 |

Same assay, conditions: peptide region: Unmod H1 variant; binder concentration: 1:10,000 dilution

| Binder | peptide microarray binding signal |
| --- | --- |
| TKPKTAKPKKAAP [Unmod H1 variant T K P K T A K P K K A A P] | 0.00097 ± 9.9e-06 |
| KTAKPKKAAPKKK [Unmod H1 variant K T A K P K K A A P K K K] | 0.000913 ± 1.6e-05 |
| SETAPAAPAAPAP [Unmod H1 variant S E T A P A A P A A P A P] | 0.00337 ± 0.00036 |
| APAPAEKTPVKKK [Unmod H1 variant A P A P A E K T P V K K K] | 0.00223 ± 7.3e-05 |
| VKKKARKSAGAAK [Unmod H1 variant V K K K A R K S A G A A K] | 0.00143 ± 2.4e-05 |
| GAAKRKASGPPVS [Unmod H1 variant G A A K R K A S G P P V S] | 0.000799 ± 8.3e-06 |
| PPVSELITKAVAA [Unmod H1 variant P P V S E L I T K A V A A] | 0.0028 ± 0.00019 |
| AVAASKERSGVSL [Unmod H1 variant A V A A S K E R S G V S L] | 0.00479 ± 0.00028 |
| GVSLAALKKALAA [Unmod H1 variant G V S L A A L K K A L A A] | 0.00262 |
| ALAAAGYDVEKNN [Unmod H1 variant A L A A A G Y D V E K N N] | 0.00702 ± 0.00034 |

These binders were tested against anti-H3K9me3 antibody ab8898 in the same assay as above. Details: peptide region: Unmod H1 variant; binder concentration: 1:2,000 dilution.
Method in brief: as §1

| Binder | peptide microarray binding signal |
| --- | --- |
| TKPKTAKPKKAAP [Unmod H1 variant T K P K T A K P K K A A P] | 0.000227 ± 4.1e-06 |
| KTAKPKKAAPKKK [Unmod H1 variant K T A K P K K A A P K K K] | 0.000121 ± 1.3e-06 |
| SETAPAAPAAPAP [Unmod H1 variant S E T A P A A P A A P A P] | 0.00159 ± 8.6e-05 |
| APAPAEKTPVKKK [Unmod H1 variant A P A P A E K T P V K K K] | 0.000906 ± 4.5e-05 |
| VKKKARKSAGAAK [Unmod H1 variant V K K K A R K S A G A A K] | 0.000272 ± 4.9e-06 |
| GAAKRKASGPPVS [Unmod H1 variant G A A K R K A S G P P V S] | 0.000211 ± 4.5e-06 |
| PPVSELITKAVAA [Unmod H1 variant P P V S E L I T K A V A A] | 0.00106 ± 4.4e-05 |
| AVAASKERSGVSL [Unmod H1 variant A V A A S K E R S G V S L] | 0.00335 ± 9.4e-05 |
| GVSLAALKKALAA [Unmod H1 variant G V S L A A L K K A L A A] | 0.00131 ± 4.4e-05 |
| ALAAAGYDVEKNN [Unmod H1 variant A L A A A G Y D V E K N N] | 0.00281 ± 0.0003 |

Same assay, conditions: peptide region: Unmod H1 variant; binder concentration: 1:10,000 dilution

| Binder | peptide microarray binding signal |
| --- | --- |
| TKPKTAKPKKAAP [Unmod H1 variant T K P K T A K P K K A A P] | 0.000577 ± 6.2e-06 |
| KTAKPKKAAPKKK [Unmod H1 variant K T A K P K K A A P K K K] | 0.000577 ± 6.2e-06 |
| SETAPAAPAAPAP [Unmod H1 variant S E T A P A A P A A P A P] | 0.00167 ± 2.8e-05 |
| APAPAEKTPVKKK [Unmod H1 variant A P A P A E K T P V K K K] | 0.00098 |
| VKKKARKSAGAAK [Unmod H1 variant V K K K A R K S A G A A K] | 0.000634 |
| GAAKRKASGPPVS [Unmod H1 variant G A A K R K A S G P P V S] | 0.000634 |
| PPVSELITKAVAA [Unmod H1 variant P P V S E L I T K A V A A] | 0.00144 ± 5.7e-05 |
| AVAASKERSGVSL [Unmod H1 variant A V A A S K E R S G V S L] | 0.002825 ± 2.4e-05 |
| GVSLAALKKALAA [Unmod H1 variant G V S L A A L K K A L A A] | 0.00161 ± 3.1e-05 |
| ALAAAGYDVEKNN [Unmod H1 variant A L A A A G Y D V E K N N] | 0.00357 ± 0.00017 |
